Hits are enriched below; roughly 7.7% of the tested compounds scored in any of these assays.
HCMV antiviral – blocks human cytomegalovirus replication. HFF cells, HCMV-luciferase reporter, 72 h; stronger effect = lower value. activity change, negative = inhibition, % at 57.5 µM. 410,000 compounds, 4.5% hits. AID 1259415; in the data active = activity change below about -60%; inconclusive = no clear call, values can overlap the other calls; inactive = above about -39%
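HFF cells seeded 16 h at 37C, treated with compounds, infected with luciferase-reporter HCMV at MOI 1 PFU/cell; luciferase read at 72 h post infection, normalized to buffer-only and Salinomycin controls.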
Giardia FBPA inh – inhibitors of Giardia lamblia fructose-1,6-bisphosphate aldolase; Potency, µM (doses to about 59.6 µM), without a hit: at the top dose activity, negative = inhibition, hits mostly inhibitors; purified Giardia FBPA; 290,000 compounds, 0.71% hits; A8B2U2; note: potency is the fitted concentration of half-maximal effect; nearly all actives have a fitted effect of over 55% in size
Target sequence (A8B2U2 whole entry, looked up): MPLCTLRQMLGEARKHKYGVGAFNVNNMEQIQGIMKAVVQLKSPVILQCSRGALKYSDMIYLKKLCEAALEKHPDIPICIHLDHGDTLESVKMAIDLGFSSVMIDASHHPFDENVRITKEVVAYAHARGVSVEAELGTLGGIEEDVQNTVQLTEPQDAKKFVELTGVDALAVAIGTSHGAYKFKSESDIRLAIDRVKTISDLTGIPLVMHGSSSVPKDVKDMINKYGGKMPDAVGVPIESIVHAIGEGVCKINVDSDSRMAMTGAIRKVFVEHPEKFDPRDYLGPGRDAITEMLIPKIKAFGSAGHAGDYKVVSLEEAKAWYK
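40 nM FBPA preincubated 10 min at RT with compound (up to 57.5 uM final), then substrate plus GAPDH/TPI/NAD/arsenate coupling and diaphorase/resazurin added. Fluorescence read after 20 min at RT, 525/598 nm.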
Sm TGR block – inhibitors of Schistosoma mansoni thioredoxin glutathione reductase; purified TGR, DTNB reduction, TNB absorbance 405 nm; Potency, µM (titrated, usually from 114 µM), for inactives: at the highest dose activity change, negative = inhibition, usual class: inhibitors; 360,000 compounds, 3% hits; note: potency is the fitted concentration of half-maximal effect; nearly all actives have a fitted effect of over 60% in size
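TGR 20 nM + NADPH 100 uM (dispensed conc.), cpd preinc 15 min RT; start with NADPH (500 uM addition) then DTNB (15 mM addition). Kinetic TNB absorbance, 405 nm filter. Four-parameter Hill fit across titration.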
Tb PYK inh – T. brucei pyruvate kinase inhibition; TbPYK enzyme, Kinase-Glo Plus ATP luminescence, 45 min; Potency, µM (series often up to 76.8 µM), for the others: top-dose activity, negative = inhibition, hits mostly inhibitors; AID 624173; 410,000 compounds, 0.12% hits; note: potency is the fitted concentration of half-maximal effect; nearly all actives have a fitted effect of over 50% in size
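Screened from lowest to highest concentration, compounds were pinned into TbPYK/substrate mixtures, and ADP (130 uM final) was added. Plates sat at room temperature for 45 min prior to Kinase-Glo Plus detection by luminescence.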
FMDV inh – antivirals against foot and mouth disease virus; FMDV antiviral cell-based qHTS; Potency, µM (doses to about 57.9 µM), without a hit: top-dose activity change, negative = inhibition, actives largely listed as inhibitors; 410,000 compounds, 1.2% hits; calls by dose curve; tested in HEK293T cells; note: read-out not given here; potency is the fitted concentration of half-maximal effect; nearly all actives have a fitted effect of over 45% in size
RE007 growth inh – less growth of the S. pombe RE007 Vpr strain. 360,000 compounds, 0.21% hits. Potency, µM (top dose mostly 92.2 µM), inactives show at the highest dose activity change, negative = less growth, hits mostly inhibitors. S. pombe RE007 Vpr strain, BacTiter-Glo ATP luminescence, 24 h; active = well fitted falling curve with a large enough effect; inconclusive = small, poorly fitted or top-dose-only effect; inactive = no such curve, though single readings can be large or run the other way; note: potency is the fitted concentration of half-maximal effect; nearly all actives have a fitted effect of over 50% in size
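Fission yeast RE007 carrying one integrated HIV-1 vpr copy, seeded at OD 0.01 in PMG+AL medium with 23 nL pinned compound. Grown 24 h at 30 degrees; viability read by BacTiter-Glo luminescence after 5 min.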
The depositor's hits bear a star; u = inconclusive; x = no result shown; ! = a repeat was not active; [ ] = remark or other dose. Unless noted, calls come from the whole dose curve; as a rule, active = well fitted curve in the direction sought with a large enough effect; inconclusive = small, poorly fitted or top-dose-only effect, or another doubt; inactive = no such curve, though single readings can be large; an effect the other way counts as inactive or inconclusive. % is set by controls: 0 for no effect and ±100 for the full control effect.

SMILES | HCMV antiviral | Giardia FBPA inh | Sm TGR block | Tb PYK inh | FMDV inh | RE007 growth inh
CCN(CC)c1nc(Nc2ccc(Cl)cc2)nc(OCC#N)n1 | -67.7* | 0.0% | 2.6% | -3.4% | u | -5.9%
CCC1(C)Cc2c(C#N)c(N)n(-c3ccccc3)c(=O)c2CO1 (stereo not given) | 42.4 | 2.6% | 1.0% | 1.2% | 21.1% | 5.0%
O=C(N/C(C(=O)N1CCOCC1)=C(\Sc1ncccn1)c1ccccc1)c1ccccc1 | 20.0 | -12.7% | 39.8µM* | 1.9% | -28.2% | 19.9%
COC(=O)c1scc(-c2ccc(C)cc2)c1S(=O)(=O)N1CCN(c2ccc(C)cc2C)CC1 | -6.4 | x | 0.8% | -1.2% | -11.1% | x
CC1CCN(S(=O)(=O)c2cc(C(=O)N3CCN(c4ccccc4)CC3)ccc2Br)CC1 | -76.1* | x | x | 2.9% | -19.4% | 18.7%
O=C(NC1CCCCCCC1)c1cc(COc2ccc3ncccc3c2)on1 | u | -9.0% | -0.6% | -1.2% | 3.55µM* | 1.0%
c1ccc(-c2ccccc2OCCCCN2CCCCCC2)cc1 | -76.9* | u | 0.6% | -6.4% | -13.7% | -7.1%
Cc1cccc(OCCN2C(=O)C(=O)c3cc(C)ccc32)c1 | -88.9* | -11.1% | -0.6%[57.1 µM] | -1.3% | 7.5% | -8.6%
CC(C)c1ccc(NC(=O)N2CCc3nc(NCc4cccc(Oc5ccccc5)c4)ncc3C2)cc1 | -86.6* | x | x | 3.5% | -34.3% | 6.9%[18.4 µM]
COc1ccccc1CNc1ccc(-c2nc(C(C)C)no2)cc1[N+](=O)[O-] | 3.9 | x | 4.3% | 2.3% | 8.7% | x
CCOc1ccc(NC(=O)Cn2cc(C(=O)c3ccc(C)c(C)c3)c(=O)c3cc4c(cc32)OCCO4)cc1 | 3.8 | x | -8.3% | 5.2% | 10.5% | x
OCCC1CN(CC#Cc2ccccc2)CCN1Cc1ccccc1F (stereo not given) | -19.4 | 3.4% | 20µM* | 4.5% | -5.7% | 0.1%
CCOCCCNC(=O)C1CCN(c2nn3cc(-c4ccc(F)cc4)nc3s2)CC1 | 0.0 | x | 0.6% | -0.6%[15.4 µM] | 3.9% | x
CC(=O)c1c(C)[nH]c(C(=O)OCC(=O)Nc2cc(S(=O)(=O)N3CCCC3)ccc2Cl)c1C | u | 0.0% | -7.1% | 3.6% | u | 4.2%
Cc1c(C(=O)NCC(C)(C)N2CCOCC2)cnn1-c1ncc2c(n1)-c1ccccc1CC2 | x | x | x | x | 0.5% | x
COCCn1c(=O)c(-c2ccc(OC)cc2)nc2cnc(Nc3ccccc3)nc21 | x | 2.2% | x | 0.6% | 0.4% | x
COc1ccc(C(=O)N2CCCCCC2)cc1OC1CCN(C(C)=O)CC1 | -78.3* | 1.2% | 0.1% | 7.8% | -7.5% | 19.5%
O=C(CNSc1ccc([N+](=O)[O-])cc1[N+](=O)[O-])OCc1ccccc1 | -24.4 | x | x | x | x | x
Cc1ccc(O)c(N=Nc2nccs2)c1 | -0.6 | x | -13.2% | -20.5% | 0.0% | 17.8µM*
CC(NC(=O)C(=O)N1CCCCC1)C(c1cccs1)N1CCN(c2ccc(F)cc2)CC1 (stereo not given) | -35.1 | x | -6.4% | -4.1% | -9.4% | -0.7%
COC(=O)c1c(-c2ccccc2)noc1C | -76.2* | 0.3% | -4.7%[57.1 µM] | -6.8% | 2.6% | -4.6%
COc1ccc(/C=N/Nc2cc(C)nc(-n3nc(C)cc3C)n2)c(OC)c1 | -98.2* | 13.2% | -3.9% | -6.5% | 28.2µM* | u
COc1ccccc1NC(=O)CSc1ncc2c(n1)-c1ccccc1N(Cc1ccccc1C)S2(=O)=O | 7.9 | x | 15.1% | -6.8% | -0.5% | x
Cc1onc(-c2ccccc2Cl)c1C(=O)Nc1ccc(CN2CCCC2)cc1 | -10.1 | -29.1% | 79.4µM* | -5.5% | -18.0% | 11.0%
O=C(CN1CCCCC1)N1CCN(S(=O)(=O)c2ccccc2)C1 | -102.9* | 0.8% | 9.2% | -8.6% | 1.3% | 18.3%
SMILES | HCMV antiviral | Giardia FBPA inh | Sm TGR block | Tb PYK inh | FMDV inh | RE007 growth inh
O=C(NCc1ccncc1)c1cnn(-c2nccc(-c3cc4ccccc4o3)n2)c1C1CC1 | x | x | x | x | -19.4% | x
NC(=O)CC(NC(=O)c1ccccc1)c1ccc(NC2CCCCC2)c([N+](=O)[O-])c1 (stereo not given) | -27.2 | 0.9% | 7.9% | 1.6% | -11.0% | -12.5%
COc1ccc(NC(=O)C#Cc2ccccc2)cc1 | u | -6.1% | -34.7% | -0.1% | 49.5% | -13.3%
O=C(NNc1ccccc1)c1ccc(Cl)c(Cl)c1 | -77.4* | x | x | -3.9% | 18.4% | 109.2%
CC(C)(C)C(=O)COc1ccccc1[N+](=O)[O-] | u | 0.8% | 2.1% | 4.3% | 9.8% | u
CCCCC(CC)CNC(=O)Cc1ccc(-n2c(=O)[nH]c3ccccc3c2=O)cc1 (stereo not given) | -8.8 | x | -1.4% | 1.4% | -18.1% | x
C=Cc1ccc(Cn2c(C(=O)O)c(CNCc3cc(OC)ccc3OC)c3ccc(C)cc32)cc1 | -103.6* | x | 3.1% | 4.0% | 0.0% | x
CCc1cccc(OCC(=O)Nc2ccc(S(=O)(=O)Nc3ncccn3)cc2)c1 | 1.4 | x | -2.6% | -4.0% | 0.7% | x
COc1ccc(OC)c(C(=O)/C=C/c2ccccc2C(F)(F)F)c1 | -104.0* | -2.6% | 18.6% | 5.6% | 20µM* | -13.6%
CCN(CC)c1nc2c(S(=O)(=O)c3cccc(Cl)c3)nnn2c2ccsc12 | -61.1* | x | 2.3% | -3.5% | -18.0% | x
O=C(Cn1ccn(-c2ccc(F)cc2)c(=O)c1=O)Nc1ccc(F)cc1 | -1.6 | x | 7.6% | 7.2% | -8.3% | x
CCOc1ccc(NC(=S)NCc2ccc3c(c2)OCO3)cc1 | 11.1 | -2.1% | 5.01µM* | 2.1% | 57.6% | 17.7%
CCN(CC)CCOC(=O)c1ccc(NC(=O)CCCN2C(=O)S/C(=C/c3ccc(OC)cc3)C2=S)cc1 | x | 9.5% | 0.2% | -6.1% | 3.55µM* | -2.9%
CCOC(=O)c1c(C)oc2nc(C)nc(NCc3ccc(OC)cc3OC)c12 | 13.5 | x | -8.3% | 1.4% | -27.1% | x
CC1C(=O)N(Cc2cn(CCC3OCCCO3)nn2)CCS(=O)(=O)N1Cc1ccc(-c2ccc(F)cc2)cc1 (stereo not given) | 3.0 | x | x | 2.2% | u | -12.0%
C=C1C(=O)O[C@@H]2[C@H]1[C@@H](OC(=O)/C(C)=C/C)C/C(C)=C\C(=O)/C=C(\C)[C@@H]2O | -98.5* | -4.0% | 5.62µM* | -11.1% | 28.2µM* | -0.7%

Screens (PubChem)
